Experimental data from PubChem BioAssay AID1159580 (chemical genetic matrix, 2015).
Values joined by “and” are separate entries in the source; they are usually repeats but may differ in a detail not shown here. Equal values may be shown once. Screen size: about 5,500 compounds; about 2,000 (36%) were called active. Roughly 18% stayed inconclusive and do not appear here. Rule as the data show it: active = normalized growth mostly below about 0.91 (no sharp cut-off); inconclusive = no clear call, values can overlap the other calls; inactive = mostly above about 0.92. This is one part of the list. A structure can be active in one record and inactive in another.

Assay: chemical genetic growth profiling, strain panel (AID 1159580);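 also: tested at 20 µM; growth read once vehicle control cultures reached saturation at 30 °C; 1 = growth at the plate median or of vehicle wells; lower values mean less growth of the strain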
Settings: S. cerevisiae deletion strains, growth OD

Measured: normalized growth

CN(C)CCCN1c2ccccc2Sc2ccc(C(F)(F)F)cc21
active: locus YAL021C, strain ccr4, stronger effect = lower value 0.799 | locus YAL026C, strain drs2, stronger effect = lower value 0.329 | locus YDR069C, strain doa4, stronger effect = lower value 0.846 | locus YDR137W, strain rgp1, stronger effect = lower value 1.25 [resistant] | locus YDR195W, strain ref2 1.27 [resistant] | locus YDR392W, strain spt3, stronger effect = lower value 1.22 [resistant] | locus YFR010W, strain ubp6, stronger effect = lower value 0.831
0.976 (inactive) and 0.395 (active): locus YGR229C, strain SMI1, stronger effect = lower value
inactive: locus YAL013W, strain DEP1, stronger effect = lower value 0.982 and 0.939 | locus YAL030W, strain snc1, stronger effect = lower value 1.01 | locus YAL040C, strain CLN3, stronger effect = lower value 0.99 | locus YBL061C, strain skt5, stronger effect = lower value 1.02 | locus YBR009C, strain hhf1, stronger effect = lower value 0.961 | locus YBR021W, strain FUR4, stronger effect = lower value 1.04 | locus YBR023C, strain chs3, stronger effect = lower value 0.999 | locus YBR171W, strain sec66, stronger effect = lower value 1.03 | locus YBR229C, strain ROT2, stronger effect = lower value 0.955 | locus YBR231C, strain swc5, stronger effect = lower value 1.04 | locus YBR279W, strain paf1, stronger effect = lower value 1.01 | locus YCL011C, strain gbp2, stronger effect = lower value 1.01 | locus YCL016C, strain dcc1, stronger effect = lower value 1.01 | locus YCL029C, strain bik1, stronger effect = lower value 0.968 | locus YCL061C, strain MRC1 (second series), stronger effect = lower value 0.987 | locus YCL061C, strain MRC1, stronger effect = lower value 1.02 | locus YCL069W, strain vba3, stronger effect = lower value 1.01 | locus YCR088W, strain abp1, stronger effect = lower value 1.02 | locus YDL005C, strain med2, stronger effect = lower value 1.06 | locus YDL035C, strain GPR1, stronger effect = lower value 0.983 | locus YDL040C, strain nat1, stronger effect = lower value 1.01 | locus YDL074C, strain BRE1, stronger effect = lower value 1.01 | locus YDL101C, strain DUN1, stronger effect = lower value 0.981 | locus YDL134C, strain PPH21, stronger effect = lower value 0.99 | locus YDL185W, strain tfp1, stronger effect = lower value 0.963 | locus YDL192W, strain arf1, stronger effect = lower value 0.963 | locus YDR001C, strain nth1, stronger effect = lower value 1.02 | locus YDR101C, strain arx1, stronger effect = lower value 0.994 | locus YDR150W, strain NUM1, stronger effect = lower value 0.978 and 0.989 | locus YDR159W, strain sac3, stronger effect = lower value 1.07 | locus YDR162C, strain NBP2, stronger effect = lower value 0.971 | locus YDR297W, strain sur2, stronger effect = lower value 1.02 | locus YDR318W, strain mcm21, stronger effect = lower value 1 | locus YDR334W, strain swr1, stronger effect = lower value 1.02 | locus YDR335W, strain msn5, stronger effect = lower value 1.02 | locus YDR363W, strain ESC2, stronger effect = lower value 0.896 | locus YDR388W, stronger effect = lower value 0.986 | locus YDR502C, strain sam2, stronger effect = lower value 0.992 | locus YEL003W, strain gim4, stronger effect = lower value 1 | locus YEL037C, strain rad23, stronger effect = lower value 1.01 | locus YEL061C, strain CIN8 (second series), stronger effect = lower value 1.01 | locus YEL061C, strain CIN8, stronger effect = lower value 0.989 | locus YER002W, strain NOP16, stronger effect = lower value 1.04 | locus YER015W, strain faa2, stronger effect = lower value 1.01 | locus YER016W, strain bim1, stronger effect = lower value 1.02 | locus YER110C, stronger effect = lower value 0.961 | locus YER111C, strain swi4, stronger effect = lower value 1.01 | locus YER155C, strain BEM2 (second series), stronger effect = lower value 1.06 | locus YER155C, strain BEM2, stronger effect = lower value 1 | locus YER167W, strain BCK2, stronger effect = lower value 0.997 | locus YGL078C, strain dbp3, stronger effect = lower value 0.985 | locus YGL086W, strain mad1, stronger effect = lower value 0.998 | locus YGL167C, strain pmr1, stronger effect = lower value 1.02 | locus YGL173C, strain kem1, stronger effect = lower value 0.996 | locus YGL227W, strain vid30, stronger effect = lower value 1.03 | locus YGL240W, strain doc1, stronger effect = lower value 1.05 | locus YGL248W, strain PDE1, stronger effect = lower value 0.983 | locus YGL253W, strain hxk2, stronger effect = lower value 1 | locus YGR078C, strain PAC10, stronger effect = lower value 1.01 | locus YGR135W, strain pre9, stronger effect = lower value 0.982 | locus YGR252W, strain gcn5, stronger effect = lower value 0.989 | locus YHR013C, strain ard1, stronger effect = lower value 0.939 | locus YHR027C, strain rpn1, stronger effect = lower value 1.01 | locus YHR030C, strain SLT2, stronger effect = lower value 0.991 and 1 | locus YHR079C, strain IRE1 (second series), stronger effect = lower value 0.975 | locus YHR079C, strain IRE1, stronger effect = lower value 0.991 | locus YHR094C, strain hxt1, stronger effect = lower value 0.981 | locus YHR129C, strain ARP1, stronger effect = lower value 1 | locus YHR142W, strain chs7, stronger effect = lower value 0.958 | locus YHR200W, strain rpn10, stronger effect = lower value 0.988 | locus YIL066C, strain RNR3, stronger effect = lower value 0.973 | locus YIL073C, strain SPO22, stronger effect = lower value 0.942 | locus YIL125W, strain kgd1, stronger effect = lower value 0.974 | locus YIR030C, strain dcg1, stronger effect = lower value 0.974 | locus YJL092W, strain hpr5, stronger effect = lower value 1.01 | locus YJL095W, strain BCK1 (second series), stronger effect = lower value 0.968 | locus YJL095W, strain BCK1, stronger effect = lower value 1.02 and 0.998 | locus YJL115W, strain asf1, stronger effect = lower value 1.03 | locus YJL129C, strain trk1, stronger effect = lower value 1.03 | locus YJL134W, strain LCB3, stronger effect = lower value 0.987 | locus YJL154C, strain vps35, stronger effect = lower value 1.01 | locus YJL164C, strain tpk1, stronger effect = lower value 0.921 | locus YJL166W, strain qcr8, stronger effect = lower value 0.951 | locus YJL168C, strain set2, stronger effect = lower value 0.978 | locus YJL187C, strain SWE1 (second series), stronger effect = lower value 0.992 | locus YJL187C, strain SWE1, stronger effect = lower value 1.01 | locus YJR043C, strain POL32, stronger effect = lower value 1
